Measurements as given in PubChem BioAssay (NCI).
This is part of a sample that, as a whole, favours compounds with a hit. Of some 83,000 tested, about 20% had one in any assay.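 Values shown are percent growth following 48 h exposure of cells in 96-well plates to a single concentration of compound; below 10 was considered active.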 The source made the active and inactive calls.

Each compound was assayed on HL-60(TB) leukemia (assay: NCI-60 one-dose screen, 48 h (100 = growth as untreated, 0 = no growth, -100 = all killed)). Conditions: 10 µM unless noted.

Structure (SMILES)	growth
CCOC(=O)c1cnc2c(C)cccc2c1Nc1ccc(C(C)=O)cc1	-43.5% (active)
CCCCCCCCCCCC(=O)[O][Sn]([CH2]CCC)([CH2]CCC)[CH2]CCC	-44.1% (active)
CC(CN)[C@@H]1CC[C@]2(CO)CC[C@]3(C)[C@H](CC[C@@H]4[C@@]5(C)CCC(NCCO)C(C)(C)[C@@H]5CC[C@]43C)[C@@H]12 (stereo not given in full)	60% (inactive)
CCCCC(CCCC)(S(=O)(=O)CC)S(=O)(=O)CC	94.7% (inactive)
N#C/C(=C\c1c(-c2ccccc2)[nH]c2ccccc12)C(=O)c1ccc(Cl)cc1	12.7% (inactive)
O=C1C(Cl)=C(Nc2cccc3ccccc23)C(=O)c2ccccc21	71.1% (inactive)
O=C(NCCNC(=O)Oc1cccc2ccccc12)Oc1cccc2ccccc12	79.7% (inactive)
O=S1(=O)OC(c2cc(Cl)c(O)c(Br)c2)(c2cc(Cl)c(O)c(Br)c2)c2ccccc21	92.4% (inactive)
CC(C)C[C@@H](NC(=O)[C@@H](Cc1ccccc1)NC(=O)c1cnccn1)B1O[C@H]2[C@H](O)[C@@H](C(=O)NCCCC[C@@H]3NC(=O)[C@@H](Cc4ccccc4)NC(=O)[C@H](CC(=O)O)NC(=O)CNC(=O)[C@H](CCCN=C(N)N)NC3=O)O[C@@H](CN)[C@H]2O1	-1.86% (active)
C=CCNCCC#N	109% (inactive)
COc1cc(-c2cc(-c3ccc(Nc4ncnc5cc(Cl)ccc45)cc3)nc(N3CCCCC3)n2)cc(OC)c1OC	91.6% (inactive)
O=C(Nc1ccc(-c2ccnc(Nc3ccc(N4CCOCC4)cc3)n2)cc1)[C@@H]1CCCN1	39.8% (inactive)
CCOC(=O)C1=C(C)N=c2s/c(=C\c3ccccc3O)c(=O)n2C1c1ccc(OC)c2ccccc12 (stereo not given)	-48.6% (active)
CNC(=O)c1cc(Oc2ccc3nc(Nc4cc(Cl)cc(Cl)c4)ccc3c2)ccn1	47.6% (inactive)
N#C/C(=C/c1c(O)ccc2ccccc12)C(N)=O	103% (inactive)
O=C(O)COc1ccccc1F	104% (inactive)
CN(C)c1ccc(/C=N\Nc2cc(=O)[nH]c3ccc(Cl)cc23)cc1	98.2% (inactive)
CCCCc1n(Cc2ccc3ccccc3c2)cc[n+]1Cc1ccc2ccccc2c1	-52.6% (active)
C=C1C(=O)O[C@@H]2[C@H]3[C@H](COC(C)=O)[C@@H](OC(C)=O)C[C@H]3C(=C)[C@@H](O)C[C@@H]12	78.9% (inactive)
COc1cccc2c1n([O-])c1cccc(OC)c1[n+]2=O	10.3% (inactive)

Structure (SMILES)	growth
CCCC(=O)OCC1OC(n2cnc3c(=S)nc(N)[nH]c32)C(OC(=O)CCC)C1OC(=O)CCC (stereo not given)	13.2% (inactive)
CCOC(=O)CCCC(=O)OCC	102% (inactive)
CN1CCC2(CC1)NC(=O)c1c(c3ccc(Cl)c(Cl)c3n1C)C2C#N (stereo not given)	70.8% (inactive)
O=c1[nH][n+](-c2ccc(Cl)cc2)no1	24.9% (inactive)
Cc1nc2cc(Nc3nc(Cl)nc(Nc4ccc(F)cc4)n3)ccc2n1Cc1ccccc1	53.2% (inactive)
N=C(N)c1ccc(-c2ccc(-c3ccc(F)cc3)s2)nc1	-28% (active)
CCN(CCNc1ccc(C)c2sc3ccccc3c(=O)c12)CC(C)(C)O	43.5% (inactive)
c1ccc2c(-c3nc4ccccc4[nH]3)cccc2c1	-3.88% (active)
CCCCSCC(=O)c1ccccc1	63.4% (inactive)
COc1ccc(-c2nc3c(c(=O)n2C(C)=O)C(c2ccc(Cl)cc2)c2sc4c(Cl)cccc4c2O3)cc1 (stereo not given)	-14% (active)
O=C(Nc1nc2ccc(C(=O)N3CCN(/C=C/c4ccccc4)CC3)cc2s1)c1ccc(NCCc2ccccc2)c([N+](=O)[O-])c1	80.5% (inactive)
Cc1ccc(-c2csc3nc(C)c(CCCl)c(=O)n23)cc1	107% (inactive)
COc1cccc(/C=N\NC(=O)c2ccncc2)c1O	9.43% (active)
N#CC(=C1SCS1)[N+](=O)[O-]	-4.02% (active)
COCCCNC(=O)c1nnn2c1nc(N)c1cc(Cl)ccc12	93.7% (inactive)
C[C@]12CC[C@@H]3c4ccc(O)cc4CC[C@H]3[C@@H]1C[C@H](O)C2	52% (inactive)
CCOC(=O)c1c(NC(=O)c2ccccc2)sc2c3c(ccc12)OCN(C)C3	-62.5% (active)
O=C(O)C1CCCCN1c1nc(Cl)nc(Cl)n1 (stereo not given)	97.8% (inactive)
CCCCCCCC(C)NCCO (stereo not given)	101% (inactive)
COC(=O)c1c2c(c(C)[n+]([O-])c1C)C(=O)C(NCc1ccccc1)=CC2=O	-2.98% (active)
